Luc counter: counter-screen: inhibitors of Kinase-Glo firefly luciferase | Potency, µM (series often up to 38.3 µM), for the others: top-dose activity change, negative = inhibition, hits mostly inhibitors | Kinase-Glo luciferase, ATP luminescence, 8 min | actives 0.28% (n = 200,000) | Q27757; further: on the % scale 0 is the no-effect control and ±100 the full control effect; nearly all actives have a fitted effect of over 60% in size
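Kinase-Glo luciferase light output from ATP and luciferin was measured with 10 uM ATP, within the enzyme's linear range. Buffer: 50 mM imidazole pH 7.2, 50 mM KCl, 7 mM MgCl2, 0.01% Tween 20, 0.05% BSA; luminescence read after 8 min at ambient temperature.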
SMN2 splice enh: SMN2 splice variant enhancement | HEK293 SMN2-luciferase splicing reporter, luminescence, 30-36 h | Potency, µM (top dose mostly 46.1 µM), for the others: at the highest dose activity change, positive = activation, most hits filed as activators | actives 2.8% (n = 210,000); further: % of control where 0% means no effect; nearly all actives have a fitted effect of over 55% in size
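HEK293 cells carry an SMN2 minigene-luciferase reporter in which exon 7 inclusion puts luciferase in frame. Cells were seeded at 2000 cells/well, attached for 10-12 hours, then exposed to compounds for 30-36 hours at 37C before ONE-Glo luminescence.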
NPC1 promoter act: activates the NPC1 promoter; actives 2.4% (n = 320,000); Huh7 NPC1 promoter luciferase reporter, 24 h; Potency, µM (doses to about 9.22 µM), inactives show at the top dose activation, hits mostly activators; AID 485313; further: % of control where 0% means no effect; nearly all actives have a fitted effect of over 60% in size
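Luciferase expression driven by the NPC1 promoter was measured in stably transfected Huh7 cells after a 24 h compound incubation, using a luciferase reagent and a luminescence read.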
FLuc counter: inhibits or activates purified firefly luciferase, miR-21 counter-screen | P08659 | purified FLuc, Km substrates, luminescence inhibition | Potency, µM (titrated, usually from 57.5 µM), inactives show at the top dose activity change, negative = inhibition, usual class: inhibitors | actives 6.9% (n = 360,000);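 further: plate controls were vehicle for no effect and reference inhibitor for full effect; nearly all actives have a fitted effect of over 55% in size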
Target sequence (P08659 whole entry, looked up): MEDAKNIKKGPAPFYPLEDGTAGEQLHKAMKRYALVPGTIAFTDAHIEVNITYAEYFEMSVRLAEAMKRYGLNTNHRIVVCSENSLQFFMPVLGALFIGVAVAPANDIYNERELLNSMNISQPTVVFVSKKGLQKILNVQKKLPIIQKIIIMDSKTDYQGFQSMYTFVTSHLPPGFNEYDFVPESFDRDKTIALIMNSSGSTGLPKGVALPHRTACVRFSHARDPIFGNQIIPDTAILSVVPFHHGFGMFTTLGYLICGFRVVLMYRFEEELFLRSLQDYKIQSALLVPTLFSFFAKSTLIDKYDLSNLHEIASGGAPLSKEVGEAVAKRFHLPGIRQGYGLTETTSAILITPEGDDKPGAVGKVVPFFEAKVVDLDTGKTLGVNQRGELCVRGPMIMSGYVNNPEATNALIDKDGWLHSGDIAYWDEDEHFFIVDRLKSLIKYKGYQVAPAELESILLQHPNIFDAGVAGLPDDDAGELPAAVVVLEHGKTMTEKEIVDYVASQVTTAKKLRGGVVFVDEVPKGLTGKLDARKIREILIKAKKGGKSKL
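Biochemical qHTS of compounds, final roughly 60 µM downward over six points, against 10 nM purified firefly luciferase using Km concentrations of substrates (10 uM D-luciferin, 10 uM ATP) in Tris acetate pH 7.5 buffer; luminescence output.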
Rab9 promoter act: activators of Rab9 promoter; Huh7 Rab9 promoter-luciferase reporter, luminescence, 24 h; Potency, µM (highest dose often 9.22 µM), inactives show at the highest dose activation, negative = inhibition, hits mostly activators; actives 2.8% (n = 320,000); AID 485297; further: % of control where 0% means no effect; nearly all actives have a fitted effect of over 60% in size
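Cell-based reporter: Huh7 stable for Rab9 promoter-driven luciferase, plated in reduced-serum medium with 10% FBS at 1500 cells/well, compound-treated 24 h at 37 °C, luminescence read after 10 min reagent.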
ELG1 genotoxic: inducers of genotoxicity in HEK293T ELG1-luciferase cells; HEK293T ELG1-luciferase reporter, luminescence, 16 h; Potency, µM (series often up to 46 µM), without a hit: at the highest dose activity change, positive = activation, most hits filed as activators; actives 1.3% (n = 330,000); further: % of control where 0% means no effect; nearly all actives have a fitted effect of over 60% in size
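After overnight (16 hr) compound treatment at 37 °C, ELG1-luciferase HEK293T cells were lysed with ONE-Glo; luminescence quantified 30 min later at room temperature.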
The depositor's hits bear a star; ? = inconclusive; . = no result shown; [ ] = remark or other dose. Rows were chosen to be rich in hits. Some 7.4% of all compounds tested hit in one or more screens of this group. The call rests on the fitted dose curve; in most records, active means well fitted curve in the direction sought with a large enough effect; inconclusive means small, poorly fitted or top-dose-only effect, or another doubt; inactive means no such curve, though single readings can be large; an effect the other way counts as inactive or inconclusive. Potency means the concentration at half of the fitted maximal effect.

SMILES	Luc counter	SMN2 splice enh	NPC1 promoter act	FLuc counter	Rab9 promoter act	ELG1 genotoxic
Oc1[nH]c2ccccc2c1N=Nc1cccc(Cl)c1	.	.	29.6%	5.36µM*	?	?
O=c1oc(-c2cccs2)nc2sc3c(c12)CCC3	-5.4%	?	18.3%	?	-1.0%	-1.1%
Cc1ccc(C(=O)/C=C\C(=O)c2ccc(C)cc2)cc1	-0.9%	24.5%	-8.2%	?	-0.5%	?
CCOc1ccc(C(=O)N2CCC(c3nc4ccccc4o3)CC2)cc1	.	.	.	-10.1%	.	.
Cc1ccc(S(=O)(=O)N(CC(=O)O)c2cccc(Cl)c2)cc1	1.3%	.	.	.	.	.
COc1ccc(C2=NN(C(C#N)c3ccc(OC)c(OC)c3)C(c3ccccc3)C2)cc1 (stereo not given)	-5.4%	94.5%	14.4%	12µM*	?	5.8µM*
CCOc1ccc(NC(=O)c2ccc(CNc3c(N4CCCC4)c(=O)c3=O)cc2)cc1	.	.	-3.5%	13.5µM*	6.4%	4.1%
O=C(Nc1cccc(F)c1)N1CC[C@@]2(CCCN(C(=O)c3ccncc3)C2)C1	-2.3%	-8.4%	.	.	.	.
Cc1nn(-c2ccc(Cl)c(Cl)c2Cl)c(=O)c2ccccc12	-2.6%	-12.3%	-2.7%	2.4%	3.3%	-3.3%
CCC(C)Oc1ccc(C(=O)Nc2ccc(CN3CCOCC3)cc2)cc1 (stereo not given)	.	.	-5.5%	15.1µM*	-9.5%	-2.4%
COC(=O)c1ccc(NC(=O)c2ccc(CN3CCOCC3)cc2)cc1	-3.9%	-85.3%	-4.9%	?	-25.0%	-0.3%
Cc1cccc(Nc2nnc(SCC3CCCCO3)s2)c1 (stereo not given)	-1.3%	20µM*	3.98µM*	5.36µM*	2.82µM*	11.9%
CCCC(=O)N(CCN1CCOCC1)c1nc2cc(C)c(C)cc2s1	.	.	2.51µM*	-11.8%	2.24µM*	?
CCCOc1ccc(-c2nnn(CC(=O)N3CCCCC3)n2)cc1	.	.	1.3%	16.9µM*	-2.4%	-5.6%
CCCOc1ccc(N/C=C/C(=O)c2ccc(OC)c(OC)c2)cc1	.	.	-4.7%	?	0.1%	1.3%
COc1ccc(N2CCN(C(=O)c3ccc(NC(=O)c4nsc5ccccc45)cc3)CC2)cc1	.	.	.	6.75µM*	.	.
O=C(O)c1ccc(N=Nc2c(O)ccc3ncccc23)cc1	.	.	-20.4%	1.69µM*	-30.2%	-4.2%
O=C(NCc1ccco1)c1cc2c(s1)CCCCC2	-8.6%	14.1µM*	3.98µM*	13.5µM*	1.58µM*	11.6µM*
CSCCC(NS(=O)(=O)c1ccc2c(c1)oc(=O)n2C)C(=O)N1CCN(c2cccc(Cl)c2)CC1 (stereo not given)	.	.	.	-6.3%	.	.
COc1cccc(-c2cc(C(=O)NCc3ccco3)no2)c1	-2.4%	11.2µM*	3.16µM*	10.7µM*	1.78µM*	10.3µM*
Fc1ccc(Nc2c(-c3c[nH]c4ccccc34)nc3ccccn23)cc1	.	?	.	-7.1%	.	.
COc1ccc(CNC(=O)CCCn2c(=O)c3cccn3c3ccc(F)cc32)cc1OC	.	.	.	-11.8%	.	.
O=c1[nH]c2ccccc2nc1NCc1ccccc1	.	.	16.1%	?	17.9%	14.0%
COc1ccc(/C=N/NC(=O)c2nc(-c3ccccc3)cc(-c3ccccc3)n2)cc1	-2.0%	-31.9%	1.4%	2.69µM*	2.6%	1.2%
COc1ccc(C(=O)NC(=S)Nc2ccc(CN3CCOCC3)cc2)cc1Br	.	.	2.0%	-5.2%	-8.7%	-9.6%
SMILES	Luc counter	SMN2 splice enh	NPC1 promoter act	FLuc counter	Rab9 promoter act	ELG1 genotoxic
COc1ccc(C(=O)N(Cc2sccc2C)C2CCS(=O)(=O)C2)cc1Cl (stereo not given)	.	-6.0%	.	2.5%	.	.
Cc1c(Cl)cccc1NC(=O)C(CCS(C)(=O)=O)N1Cc2ccccc2C1=O (stereo not given)	.	.	.	-6.3%	.	.
O=C(CCSc1ccccc1)N1CCCC1	-28.4%	11.2µM*	2.51µM*	16.9µM*	2.82µM*	?
O=c1[nH]c(S)nc2sc3c(c12)CCCC3	1.5%	5.3%	0.2%	?	-2.8%	1.2%
COC(=O)Cc1ccc(NC(=S)N2CCCCC2C)cc1 (stereo not given)	-4.0%	5.8%	10.0%	4.78µM*	17.7%	9.6%
COc1ccc(NC(=O)N2CC[C@@]3(CCCN(C(C)=O)C3)C2)cc1	-4.8%	-4.8%	.	.	.	.
CCN(CC)C(=O)Oc1ccc2c(=O)c(-c3ccc(OC)cc3)c(C)oc2c1	-6.5%	-46.6%	-4.4%	?	-1.0%	-10.1%
COc1ccccc1N1CCN(/N=C/C=C\c2ccco2)CC1	-2.4%	12.6µM*	1.12µM*	4.78µM*	2µM*	?
CCOc1ccc(-c2nc(SCC(=O)NCCOC)c(-c3ccc(OC)c(OC)c3)[nH]2)cc1	.	9.5%	.	-2.5%	.	.
COc1cccc(/C=N/N2CCOCC2)c1O	.	.	29.9%	6.75µM*	?	?
CCOC(=O)c1nn(-c2ccc(C)cc2)cc1O	-19.4%	?	4.47µM*	7.57µM*	?	3.16µM*
Cc1ccc(NS(=O)(=O)c2c(C)nc3sc(C)c(C)n3c2=O)cc1F	.	.	.	-7.8%	.	.
Cc1ccc(NC(=O)c2nnn(Cc3ccccc3)c2N)cc1C	.	22.5%	.	-0.5%	.	.
O=C(NCCc1cccs1)C1CCC(=O)N(CCc2cccc(F)c2)C1 (stereo not given)	.	.	-0.6%	-5.2%	0.0%	-2.8%
COc1cccc(CNC(=O)c2cc(C)nc3c2c(C)nn3-c2cccc(F)c2)c1	.	.	.	1.1%	.	.
Cc1ccc(-c2cc(C(=O)Nc3cccnc3)[nH]n2)c(O)c1C	.	.	?	3.38µM*	3.98µM*	9.2µM*
Cc1ccsc1CCNC(=O)C1CCC(=O)N(CCc2cccc(F)c2)C1 (stereo not given)	.	.	2.82µM*	21.3µM*	2.51µM*	?
Cc1ccc2c(=O)cc(C(=O)N(Cc3ccc(N(C)C)cc3)C3CCS(=O)(=O)C3)oc2c1 (stereo not given)	.	8.0%	.	4.1%	.	.
Cc1ccc(CSC2=Nc3ccccc3C3=NC(CC(=O)NCc4ccco4)C(=O)N23)cc1 (stereo not given)	2.7%	11.2µM*	9.1%	?	-4.1%	5.6%
CC(C)(C)NC(=O)[C@H]1CN(Cc2cccnc2)CCN1C[C@@H](O)C[C@@H](Cc1ccccc1)C(=O)N[C@H]1c2ccccc2C[C@H]1O	3.1%[39.9 µM]	.	.	.	.	.
Cc1ccccc1OCC(=O)Nc1ccc2c(c1)OCCO2	.	.	3.55µM*	9.53µM*	2.82µM*	?
O=C(CC1CC2CCC1C2)OCC(=O)c1c[nH]c2ccccc12 (stereo not given)	3.4%	8.0%	0.4%	15.1µM*	6.2%	5.2%
CCS(=O)(=O)N1CC(=O)N(c2ccc(C)c(C)c2)C(C)(C(=O)NC2CCCCC2)C1 (stereo not given)	.	.	.	-1.7%	.	.
CCC(=O)c1ccc(OCCSc2ncccn2)cc1	-3.1%	7.94µM*	3.98µM*	19µM*	2µM*	3.66µM*
CC(=O)c1cccc(OCc2cc(C(=O)NCCC3=CCCCC3)no2)c1	.	.	2.51µM*	9.53µM*	?	?
COc1ccc(C(=O)NC(Cc2c[nH]c3ccccc23)C(=O)O)cc1 (stereo not given)	.	.	-10.6%	19µM*	-1.9%	-1.7%
O=C(NCc1ccccc1Cl)c1ccccc1NC(=O)c1nsc2ccccc12	.	.	.	16.9µM*	.	.
CC(=O)c1ccc(NC(=O)c2ccc(CNc3c(N4CCCC4)c(=O)c3=O)cc2)cc1	.	.	-3.1%	?	1.6%	-0.6%
